Assay outcomes: PubChem BioAssay, National Center for Advancing Translational Sciences (NCATS)
BAZ2B inh: inhibitors of human BAZ2B bromodomain; Q9UIF8; Potency, µM (series often up to 114 µM), most hits filed as inhibitors; 360,000 tested, 4.4% active; AlphaScreen BAZ2B-H3K14Ac peptide displacement; further: nearly all actives have a fitted effect of over 60% in size
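AlphaScreen displacement: compounds (up to 110uM) incubated 30 min at room temperature with a preformed 50 nM BAZ2B/50 nM biotinylated H3K14Ac peptide complex in PBS pH 7.4 with Tween-20. Donor and acceptor beads at 10 ug/mL final added, 20 min light-protected before reading.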
JMJD2A Tudor: blocks the human JMJD2A Tudor domain | O75164 | AlphaScreen JMJD2A-Tudor / H3K4me3 peptide binding | Potency, µM (doses to about 114 µM), usual class: inhibitors | 390,000 tested, 4.4% active; further: nearly all actives have a fitted effect of over 50% in size
HP1b binding inh: inhibitors of HP1-beta chromodomain binding to methylated histone tails; P83916; AlphaScreen HP1-beta / biotin-H3K9me3 peptide binding; Potency, µM (series often up to 114 µM), actives largely listed as inhibitors; 390,000 tested, 0.56% active; AID 540317; further: nearly all actives have a fitted effect of over 70% in size
Target sequence (P83916 whole entry, looked up): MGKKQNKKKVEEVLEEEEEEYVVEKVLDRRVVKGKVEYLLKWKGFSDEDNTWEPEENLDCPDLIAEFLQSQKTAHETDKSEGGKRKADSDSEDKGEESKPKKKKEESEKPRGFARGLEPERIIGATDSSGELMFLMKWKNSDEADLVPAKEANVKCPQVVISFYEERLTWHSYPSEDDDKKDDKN
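AlphaScreen: HP1-beta (50 nM) preformed 30 min with biotin-H3(1-18)K9me3 peptide (50 nM) in PBS pH 7.4, 0.01% Tween-20. Compound added for 30 min at RT, then streptavidin donor/nickel chelate acceptor beads (10 ug/mL) for 30 min.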
TDP1 block: TDP1 (human) enzyme inhibition | Q9NUW8 | recombinant TDP1, AlphaScreen DNA substrate cleavage | Potency, µM (highest dose often 130 µM), most hits filed as inhibitors | 350,000 tested, 0.28% active; further: nearly all actives have a fitted effect of over 40% in size
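E. coli-derived human Tdp1, 1 nM final. Cpd preinc 15 min RT; substrate 15 nM final, 5 min RT; AS bead mix 10 ug/ml final, 10 min RT. Signal loss = tyrosine-FITC cleavage. No-enzyme wells = max signal.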
G9a block: inhibitors of human histone lysine methyltransferase G9a | Potency, µM (titrated, usually from 102 µM), actives largely listed as inhibitors | Q96KQ7 | 350,000 tested, 8.8% active | G9a H3K9 monomethylation, AlphaScreen, 2 h | AID 504332; further: nearly all actives have a fitted effect of over 75% in size
Target sequence (Q96KQ7 913-1193 limits assumed): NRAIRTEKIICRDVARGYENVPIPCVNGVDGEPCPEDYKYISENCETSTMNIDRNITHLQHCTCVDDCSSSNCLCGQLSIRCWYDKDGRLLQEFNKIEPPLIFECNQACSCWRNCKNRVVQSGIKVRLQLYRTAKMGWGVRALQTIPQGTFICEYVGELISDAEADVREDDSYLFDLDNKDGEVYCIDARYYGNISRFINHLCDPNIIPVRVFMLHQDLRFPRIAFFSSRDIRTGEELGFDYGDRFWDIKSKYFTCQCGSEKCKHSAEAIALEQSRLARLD
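Using a bead-based AlphaScreen, monomethylated H3K9 product from 2 h room-temperature reactions (G9a 20 nM, peptide 500 nM, SAM 20 uM) was detected with 0.5 ug/mL rabbit anti-H3K9me1 antibody.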
Sfp inh: inhibitors of Bacillus subtilis Sfp phosphopantetheinyl transferase; Biochemical Sfp PPTase activity, qHTS; Q9F4F7; Potency, µM, actives largely listed as inhibitors; 310,000 tested, 3.5% active;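 further: the enzyme is Sfp with the accession as filed and its product quenches rhodamine fluorescence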
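After 15 min at room temperature with compound, 15 nM Sfp received 5 uM rhodamine-CoA plus 12.5 uM BHQ-2-ybbR (50 mM Hepes pH 7.6, 10 mM MgCl2). Rate came from the fluorescence difference over 30 min, ex 525/em 598 nm.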
Hits are given with their value; - = inactive; ? = inconclusive; . = no result given; ! = a repeat was not active; [ ] = dose if it differs, or a comment. Most compounds without a hit are left out; they make up all but 12% or so of the library. The call rests on the fitted dose curve; in most records, active means well fitted curve in the direction sought with a large enough effect; inconclusive means small, poorly fitted or top-dose-only effect, or another doubt; inactive means no such curve, though single readings can be large; an effect the other way counts as inactive or inconclusive.

SMILES	BAZ2B inh	JMJD2A Tudor	HP1b binding inh	TDP1 block	G9a block	Sfp inh
Cc1ccc(-c2nc(CN(C)Cc3ccc4nccnc4c3)c(C)o2)s1	-	-	-	.	?	-
CCOc1ccc(CCNC(=O)c2oc3c(c2C)-c2[nH]ncc2CC3)cc1OCC	-	-	-	-	44.7µM	-
Cn1cc(CN(C(=O)Nc2ccccc2)C2CCCCC2)c2ccccc21	.	?	-	-	?	.
Cc1cc(C)n(NC(=S)NC2CCCC2)c(=O)c1C#N	-	11.2µM	-	-	-	-
COc1ccc(Cc2n[nH]c(=S)n2NC(=O)Nc2ccc(Cl)c(Cl)c2)cc1	-	-	-	.	?	-
Cc1nn(Cc2ccc(Cl)cc2)c(C)c1NC(=O)c1cc(-c2ccc3c(c2)OCO3)on1	-	-	-	-	-	-
COc1ccc(/C=N/N2CCN(Cc3ccccc3)CC2)cc1	?	?	?	.	-	-
Cc1ccc(S(=O)(=O)N2CCN(S(=O)(=O)N3CCCCCC3)CC2)cc1	-	-	-	-	.	-
CC1(/[N+]([O-])=C\c2ccccc2F)CCCCC1=O (stereo not given)	-	-	-	-	-	-
Cc1ccc([N+](=O)[O-])c(OCCn2cnc3ccccc32)c1	-	-	-	-	-	-
CCCc1cc(=O)oc2cc(OCC(=O)NCCCN3CCOCC3)c(Cl)cc12	-	-	-	-	-	-
Cc1ccc(S(=O)(=O)NCCOC(=O)Nc2sc(=S)n(C)c2C)cc1	?	-	?	-	31.6µM	56.2µM
O=C(CSc1ccc([N+](=O)[O-])cn1)Nc1ccc2[nH]c(=O)[nH]c2c1	-	-	-	-	32µM	-
O=C(NNc1ccccc1[N+](=O)[O-])Nc1ccc(Cl)c(Cl)c1	?	-	-	-	7.08µM	-
Cc1nc2c(C(=O)NCc3ccccc3Cl)c[nH]n2c(=O)c1Cl	-	-	-	-	16µM	-
Cn1cccc1/C=N/NC(=O)Cc1cccc2ccccc12	14.1µM	?	-	-	?	-
CC(=O)c1c(C)[nH]c(C(=O)OCC(=O)NCc2ccc3c(c2)OCO3)c1C	-	-	-	-	-[12.7 µM]	.
COC(=O)c1ccc(NS(=O)(=O)c2ccc3[nH]c4c(c3c2)CCCC4)cc1	70.8µM	?	-	-	?	.
Cc1cc2c(N)cccc2nn1	79µM	-	-	-	2.8µM	2µM
Cc1[nH][nH]c(=O)c1N=Nc1ccc(Cl)cc1	-	-	-	-	?	-
C[C@@H]1NC(=O)[C@H](CCC(N)=O)NC(=O)c2cc([N+](=O)[O-])cc(I)c2NCC[C@@H](C(N)=O)NC1=O	?	-	-	-	11µM	-
O=c1ccc(S(=O)(=O)N2CCCC2)cn1Cc1ccc(F)cc1	-	-	-	-	3.5µM	.
NC(=O)CC(NC(=O)c1ccccc1)c1ccc(NC2CCN(Cc3ccccc3)CC2)c([N+](=O)[O-])c1 (stereo not given)	?	-	-	.	50µM	-
CN1CCc2sc(NC(=O)Cc3ccccc3)c(C(=O)Nc3ccc(Cl)cc3)c2C1	.	?	.	-	.	.
O=C(N/N=C/c1ccc([N+](=O)[O-])o1)C1CC1	50.1µM	?	-	.	?	-
SMILES	BAZ2B inh	JMJD2A Tudor	HP1b binding inh	TDP1 block	G9a block	Sfp inh
CSC1=C(C#N)C(=O)NC(c2ccc(Cl)cc2)S1 (stereo not given)	?	-	-	.	31.6µM	-
CCC(C)Sc1nnc(NS(=O)(=O)Cc2ccccc2)s1 (stereo not given)	-	-	-	-	32µM	-
CC(=O)c1ccc(NS(=O)(=O)c2ccc3[nH]c4c(c3c2)CCCC4)cc1	79.4µM	?	-	-	?	.
COc1ccccc1OCCOCCOc1ccc(C)cc1[N+](=O)[O-]	-	-	-	-	-	-
COc1ccc(CNC(=O)Cn2nc(C)c3c(C)n(-c4ccc(C)cc4)nc3c2=O)cc1OC	79µM	89µM	-	.	.	-
Cn1cnc2cc(NCc3ccc(Cl)cc3)ccc21	?	?	-	-	45µM	-
COc1ccc(/C=C2\SC(=S)N(N3C(=O)CCC3=O)C2=O)cc1O	?	-	-	-	8.9µM	-
COc1ccc(NC(=O)C2=C(C)Nc3ncnn3C2c2sccc2C)cc1 (stereo not given)	-	-	-	-	-	.
Cc1cc(C(=O)NNc2ccc(Cl)cc2)no1	-	-	-	-	.	-
CCOc1cc(C2NC(=S)NC(C)=C2C(=O)Nc2ccccc2)ccc1O (stereo not given)	-	-	-	-	-	-
COc1cc(CNCCSc2nnnn2C)cc(Br)c1OCc1ccc(F)cc1	-	-	-	-	-[2.33 µM]	14µM
CC(=O)Nc1ccc(NC(=O)c2ccc3c(c2)NC(=O)c2ccccc2S3)cc1	-	-	-	-	-	.
CCOc1cc(CNc2ccc3c(c2)CCC3)ccc1OC	?	.	.	-	45µM	-
COc1ccc(N2CCN(CCCNC(=O)Cn3c(=O)c4cccn4c4cccnc43)CC2)cc1	32µM	50µM	-	-	40µM	-
COc1cc(/C=C2\SC(=O)N(c3ccccc3Cl)C2=O)cc([N+](=O)[O-])c1O	25µM	35µM	?	-	11µM	-
CN(C)c1ccc(C(CNS(=O)(=O)c2ccc(F)c(F)c2)c2c[nH]c3ccccc23)cc1 (stereo not given)	22µM	22µM	32µM	-	40µM	-
CCOC(=O)CC1=NN(c2ccccc2)C(=O)C1	-	-	-	-	.	-
CC(C)CCn1c(COc2ccccc2)n[nH]c1=S	-	-	-	-	1.78µM	-
COc1ccc(C(=O)N(Cc2ccccc2)Cc2ccco2)c(O)c1	.	?	.	-	.	.
NC/C=C\C(=O)O	.	.	.	?	12.6µM!	-
CCCCC(=O)C1CCN(Cc2ccccc2)CC1	-	-	-	-	-	-
COc1ccc(C(N)c2nccc3cc(OC)c(OC)cc23)cc1OC (stereo not given)	14µM	56µM	-	.	.	-
OB(O)c1ccc(Cl)s1	.	-	-	-	.	-
CCCc1cc(C(=O)N2CCCC(Nc3ccc(C)c(C)c3)C2)n(C)n1 (stereo not given)	-	-	-	-	45µM	-
O=C(CCNS(=O)(=O)c1ccccc1)OCC(=O)c1ccc(Cl)cc1	-	-	-	.	?	.
O=CC(O)C1OC(=O)C(O)C1O (stereo not given)	.	22µM	?	.	.	.
O=C(CSc1nc2c(c(=O)[nH]1)CCC2)Nc1cc(C(F)(F)F)ccc1Cl	-	-	-	-	?	.
